# Data published in PubChem BioAssay (NCATS).
# Results filed as inconclusive are left out. Activity calls are given as the source filed them. Unless noted, calls follow the shape of the full dose curve.
# Test: S16 Schwann cell PMP22 intronic element firefly luciferase assay (AID 624032; active = well fitted inhibition curve with a large enough effect; also: nearly all actives have a fitted effect of over 30% in size;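 as to activity change, negative = inhibition: plate controls were DMSO for no effect and PTC124 positive control mean for full effect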)
# Conditions: S16 rat Schwann cells, PMP22 element FLuc, 24 h; series mostly up to 57.5 µM; activity change, negative = inhibition: at the top concentration
# Method in brief: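 Luciferase reporter of PMP22 intronic-element expression in stably transfected S16 rat Schwann cells, read by ONE-Glo luminescence after 24 h compound exposure at 37 C. Activity scaled between DMSO (0%) and positive-control PTC124; concentration-effect curves quality-classified.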
# Potency is read from the fitted curve at half-maximal effect.
SMILES,"activity change, negative = inhibition",Potency
C=Cc1ccc(S(=O)(=O)O)cc1,-8.63% (inactive),–
Cc1ccccn1,4.21% (inactive),–
Cc1ncc(C[n+]2csc(CCOP(=O)(O)OP(=O)(O)O)c2C)c(N)n1,-23.8% (inactive),–
CC(=O)Nc1c(I)c(C(=O)O)c(I)c(N(C)C(C)=O)c1I,-11.8% (inactive),–
O=C(NNCNNC(=O)c1ccncc1)c1ccncc1,5.37% (inactive),–
CCCCCCCCCCCCOCCCN,-29.5% (inactive),–
O=C1[O][Bi][O]c2ccccc21,-2.45% (inactive),–
CC(C)C1=CC2=CC[C@@H]3[C@](C)(CCC[C@@]3(C)C(=O)O)[C@H]2CC1,19.2% (inactive),–
CC(C)(CO)[C@@H](O)C(=O)NCCC(=O)NCCSSCCNC(=O)CCNC(=O)[C@H](O)C(C)(C)CO,-11.7% (inactive),–
O=P(O)(O)OC[C@H](O)CO,-5.49% (inactive),–
CC12CCC(C1)C(C)(C)C2=O (centres undefined),-2.16% (inactive),–
CC(C)CCCC(C)NC(C)C (centres undefined),8.24% (inactive),–
CCCCC(CC)CCC(CC(C)C)OS(=O)(=O)O (centres undefined),-5.29% (inactive),–
O=C(O)CCCC/C=C(\c1ccccc1)c1cccnc1,-3.86% (inactive),–
CC(C)[C@H](N)C(=O)OCC(CO)OCn1cnc2c(=O)[nH]c(N)nc21 (some centres undefined),0.55% (inactive),–
CNC(=O)C[C@@H](N)C(=O)N[C@@H](C(=O)N[C@@H]1C(=O)N2[C@@H]1SC(C)(C)[C@@H]2C(=O)O)c1ccc(O)cc1,33.6% (inactive),–
CC(=O)c1ccc2c(c1)N(CCCN1CCN(CCO)CC1)c1ccccc1S2,–,16.1 µM (active)
CNC(=O)c1c(I)c(C(=O)NCC(=O)Nc2c(I)c(C(=O)O)c(I)c(C(=O)NCCO)c2I)c(I)c(N(C)C(C)=O)c1I,13.4% (inactive),–
CCCc1nc(C(C)(C)O)c(C(=O)OCc2oc(=O)oc2C)n1Cc1ccc(-c2ccccc2-c2nn[nH]n2)cc1,-27.1% (inactive),–
O=C(O)c1ccc(NC(=O)[C@H](Cc2ccc(O)cc2)NC(=O)c2ccccc2)cc1,-0.363% (inactive),–
CCCC(CCC)C(=O)OC1C[C@H]2CC[C@@H](C1)[N+]2(C)C (some centres undefined),-26.2% (inactive),–
CCN(CC)CCOc1ccccc1OC,-2.39% (inactive),–
FC(F)(F)C(F)(F)C(F)(F)C(F)(F)C(F)(F)F,5.06% (inactive),–
C[C@]12CCC(=O)C[C@@H]1CC[C@@H]1[C@@H]2CC[C@]2(C)C=CC[C@@H]12,-35.4% (inactive),–

# Test: S16 Schwann cell PMP22 intronic element beta-lactamase assay (AID 624044); also: nearly all actives have a fitted effect of over 15% in size;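 as to ratio activity, negative = inhibition: 0% = DMSO and -100% = potassium clavulanate positive control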
# Conditions: S16 rat Schwann cells, PMP22 element beta-lactamase FRET, 24 h; ratio activity, negative = inhibition: at 38.3 µM (top of the series) unless noted
# Method in brief: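 Rat S16 Schwann cells with beta-Lac driven by a PMP22 intronic element, compound-treated 24 h at 37 °C. LiveBLAzer FRET B/G read: 460 nm normalized to potassium clavulanate vs DMSO; 535 nm FRET as viability; concentration-effect curves classified.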
SMILES,"ratio activity, negative = inhibition",Potency
O=C(CCCCCCCCCCCCC1CCCC1)Nc1ccc(S(=O)(=O)c2ccc(NC(=O)CCCCCCCCCCCCC3CCCC3)cc2)cc1,4.78% (inactive),–
Oc1cc(O)cc(O)c1,10.4% (inactive),–
NCC(O)CC(=O)O (centres undefined),4.25% (inactive),–
CN[C@@H]1[C@H](O[C@H]2[C@H](O[C@H]3[C@H](O)[C@@H](O)[C@H](N=C(N)N)[C@@H](O)[C@@H]3N=C(N)N)O[C@@H](C)[C@]2(O)C=O)O[C@@H](CO)[C@H](O)[C@H]1O,0% (inactive),–
NC(=O)C1c2ccccc2CCc2ccccc21,-1.01% (inactive),–
CCOC(=O)[C@@H](N)CS,-2.51% (inactive),–
COC1=C(OC)C(=O)C(C/C=C(\C)CC/C=C(\C)CC/C=C(\C)CC/C=C(\C)CC/C=C(\C)CC/C=C(\C)CC/C=C(\C)CC/C=C(\C)CC/C=C(\C)CCC=C(C)C)=C(C)C1=O,0.236% (inactive),–
CCCCCCCCCCCCCCCCOCCOCCOCCOCCOCCOCCOCCOCCOCCOCCOCCOCCOCCOCCOCCOCCOCCOCCOCCOCCO,–,19.9 µM (active)
CS(=O)(=O)c1ccc([C@@H](O)[C@@H](COC(=O)CN)NC(=O)C(Cl)Cl)cc1,3.99% (inactive),–
CC(=O)Nc1ccc(OC(C)=O)cc1,-15.5% (inactive),–
NC(=S)NS(=O)(=O)c1ccc(N)cc1,-12.7% (active),–
COc1cc(S(C)=O)ccc1-c1nc2ncccc2[nH]1 (centres undefined),-7.74% (inactive),–
Cc1nc(NS(=O)(=O)c2ccc(N)cc2)nc(C)c1Br,0.0634% (inactive),–
O=C(CCCN1CCN2CCCC2C1)c1ccc(F)cc1 (centres undefined),-6.15% (inactive),–
O=C(O)COc1ccc(CCNS(=O)(=O)c2ccccc2)s1,-0.95% (inactive),–
[O]=[Bi][O]C(=O)[O][Bi]=[O],-4.42% (inactive),–
C=Cc1ccc(S(=O)(=O)O)cc1,-7.16% (inactive),–
Cc1ccccn1,-0.827% (inactive),–
Cc1ncc(C[n+]2csc(CCOP(=O)(O)OP(=O)(O)O)c2C)c(N)n1,-0.395% (inactive),–
CC(=O)Nc1c(I)c(C(=O)O)c(I)c(N(C)C(C)=O)c1I,11.6% (inactive),–

SMILES,"ratio activity, negative = inhibition",Potency
O=C(NNCNNC(=O)c1ccncc1)c1ccncc1,-2.76% (inactive),–
CCCCCCCCCCCCOCCCN,0.509% (inactive),–
O=C1[O][Bi][O]c2ccccc21,0.885% (inactive),–
CC(C)C1=CC2=CC[C@@H]3[C@](C)(CCC[C@@]3(C)C(=O)O)[C@H]2CC1,-5.72% (inactive),–
CC(C)(CO)[C@@H](O)C(=O)NCCC(=O)NCCSSCCNC(=O)CCNC(=O)[C@H](O)C(C)(C)CO,2.37% (inactive),–
O=P(O)(O)OC[C@H](O)CO,2.95% (inactive),–
CC12CCC(C1)C(C)(C)C2=O (centres undefined),1.35% (inactive),–
CC(C)CCCC(C)NC(C)C (centres undefined),5.39% (inactive),–
CCCCC(CC)CCC(CC(C)C)OS(=O)(=O)O (centres undefined),0% (inactive),–
O=C(O)CCCC/C=C(\c1ccccc1)c1cccnc1,-4.66% (inactive),–
CC(C)[C@H](N)C(=O)OCC(CO)OCn1cnc2c(=O)[nH]c(N)nc21 (some centres undefined),0.697% (inactive),–
CNC(=O)C[C@@H](N)C(=O)N[C@@H](C(=O)N[C@@H]1C(=O)N2[C@@H]1SC(C)(C)[C@@H]2C(=O)O)c1ccc(O)cc1,-2.79% (inactive),–
CC(=O)c1ccc2c(c1)N(CCCN1CCN(CCO)CC1)c1ccccc1S2,-15.1% (inactive),–
CNC(=O)c1c(I)c(C(=O)NCC(=O)Nc2c(I)c(C(=O)O)c(I)c(C(=O)NCCO)c2I)c(I)c(N(C)C(C)=O)c1I,5.89% (inactive),–
CCCc1nc(C(C)(C)O)c(C(=O)OCc2oc(=O)oc2C)n1Cc1ccc(-c2ccccc2-c2nn[nH]n2)cc1,0.293% (inactive),–
O=C(O)c1ccc(NC(=O)[C@H](Cc2ccc(O)cc2)NC(=O)c2ccccc2)cc1,6% (inactive),–
CCCC(CCC)C(=O)OC1C[C@H]2CC[C@@H](C1)[N+]2(C)C (some centres undefined),6.3% (inactive),–
CCN(CC)CCOc1ccccc1OC,-7.82% (inactive),–
FC(F)(F)C(F)(F)C(F)(F)C(F)(F)C(F)(F)F,0% (inactive),–
C[C@]12CCC(=O)C[C@@H]1CC[C@@H]1[C@@H]2CC[C@]2(C)C=CC[C@@H]12,4.94% (inactive),–
